Source: PubChem BioAssay (Tox21)
Inconclusive results are not listed. Entries that show only a call come without a potency. A number with no mark means an inactive call. Activity calls are given as the source filed them. Unless noted, calls come from the whole dose curve; as a rule, active = well fitted curve in the direction sought with a large enough effect in the repeat runs; inconclusive = weak or mixed curves; inactive = no such curve, though single readings can be large; an effect the other way counts as inactive or inconclusive.

How the values were obtained:
[1] = qHTS assay to identify aromatase inhibitors - cell viability counter screen (AID 743084);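 note: cells stimulated with testosterone during compound exposure; nearly all actives have a fitted effect of over 55% in size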
[2] = target: Aryl hydrocarbon receptor (Homo sapiens) (UniProt P35869); test: qHTS assay to identify small molecule that activate the aryl hydrocarbon receptor (AhR) signaling pathway (AID 743085); note: nearly all actives have a fitted effect of over 15% in size; note: potency is the fitted concentration of half-maximal effect;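 for activation: HG2L7.5c1 human HepG2 liver cells with stably integrated DRE-driven firefly reporter; series mostly up to about 70 µM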
Aryl hydrocarbon receptor (Homo sapiens), sequence (P35869 whole entry, looked up): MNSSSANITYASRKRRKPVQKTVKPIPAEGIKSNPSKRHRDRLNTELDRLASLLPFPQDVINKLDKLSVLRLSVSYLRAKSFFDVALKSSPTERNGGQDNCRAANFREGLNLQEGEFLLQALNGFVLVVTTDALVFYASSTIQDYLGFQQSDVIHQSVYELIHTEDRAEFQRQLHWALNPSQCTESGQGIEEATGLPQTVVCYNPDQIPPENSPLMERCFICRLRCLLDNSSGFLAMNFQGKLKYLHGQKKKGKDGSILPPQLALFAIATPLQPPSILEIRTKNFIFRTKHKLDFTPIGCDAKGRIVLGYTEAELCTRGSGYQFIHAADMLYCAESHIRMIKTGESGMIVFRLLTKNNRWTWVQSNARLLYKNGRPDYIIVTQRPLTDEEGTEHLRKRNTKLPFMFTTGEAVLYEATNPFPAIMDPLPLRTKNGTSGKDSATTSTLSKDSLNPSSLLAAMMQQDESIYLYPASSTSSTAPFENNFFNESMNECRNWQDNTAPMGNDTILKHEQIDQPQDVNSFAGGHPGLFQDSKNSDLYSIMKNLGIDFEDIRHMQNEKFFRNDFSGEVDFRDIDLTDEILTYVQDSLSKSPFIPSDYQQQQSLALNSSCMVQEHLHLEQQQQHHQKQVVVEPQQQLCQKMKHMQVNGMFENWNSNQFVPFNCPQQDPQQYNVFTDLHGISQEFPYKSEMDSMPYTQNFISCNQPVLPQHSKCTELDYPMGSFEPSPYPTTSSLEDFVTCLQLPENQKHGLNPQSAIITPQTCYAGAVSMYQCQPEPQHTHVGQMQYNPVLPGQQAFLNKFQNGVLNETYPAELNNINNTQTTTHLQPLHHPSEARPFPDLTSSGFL
In short: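 AhR agonist activity is inferred from enhanced light output of a DRE-controlled firefly luciferase reporter in HepG2 cells, measured with ONE-Glo following 24 h treatment at 37C.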

[3] = qHTS assay to identify small molecule that activate the aryl hydrocarbon receptor (AhR) signaling pathway - cell viability counter screen (AID 743086);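 note: HepG2 liver cells carrying the AhR DRE luciferase reporter; series mostly up to about 70 µM; nearly all actives have a fitted effect of over 45% in size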
In short: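 HepG2-AhR-luc (HG2L7.5c1) cells, 4000/well, treated 24 h at 37 C with compound; viability measured as CellTiter-Fluor fluorescence after 30 min in the same wells as the luciferase read.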

[4] = target: Peroxisome proliferator-activated receptor gamma (Homo sapiens) (UniProt P37231); test: qHTS assay to identify small molecule agonists of the peroxisome proliferator-activated receptor gamma (PPARg) signaling pathway (AID 743094; active = well fitted activation curve with a large enough effect in the signal ratio in the repeat runs, not every such curve was filed as active; the % refers to the signal ratio)
Peroxisome proliferator-activated receptor gamma (Homo sapiens), sequence (P37231 whole entry, looked up): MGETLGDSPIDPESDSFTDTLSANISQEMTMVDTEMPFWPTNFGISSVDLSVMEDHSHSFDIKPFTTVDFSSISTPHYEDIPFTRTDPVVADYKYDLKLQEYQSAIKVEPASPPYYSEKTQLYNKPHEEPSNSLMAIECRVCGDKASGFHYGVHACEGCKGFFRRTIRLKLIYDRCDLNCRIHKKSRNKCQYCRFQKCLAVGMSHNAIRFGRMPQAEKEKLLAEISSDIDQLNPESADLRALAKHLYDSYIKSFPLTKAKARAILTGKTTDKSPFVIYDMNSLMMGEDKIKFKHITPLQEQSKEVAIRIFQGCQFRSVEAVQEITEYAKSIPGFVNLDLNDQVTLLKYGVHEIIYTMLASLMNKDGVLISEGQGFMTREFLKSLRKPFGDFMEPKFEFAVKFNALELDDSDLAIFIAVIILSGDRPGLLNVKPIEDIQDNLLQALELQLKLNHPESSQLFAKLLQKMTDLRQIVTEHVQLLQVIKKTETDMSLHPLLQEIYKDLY
In short: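 HEK293H PPARg-bla cells, 5 h settle at 37C/5% CO2; compound (DMSO) 17 h, 37C; B/G FRET substrate 1 h RT; fluorescence intensity read-out. qHTS format.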

[5] = target: Peroxisome proliferator-activated receptor gamma (Homo sapiens) (UniProt P37231); test: qHTS assay to identify small molecule antagonists of the peroxisome proliferator-activated receptor gamma (PPARg) signaling pathway (AID 743191; calls by dose curve; note: nearly all actives have a fitted effect of over 30% in size; note: potency is the fitted concentration of half-maximal effect)
In short: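 GeneBLAzer PPARg UAS-bla HEK293H cells, 5 h post-plating, exposed to compounds 17 h at 37C. LiveBLAzer B/G FRET substrate added for 1 h at room temperature; beta-lactamase reporter read by fluorescence intensity.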

[6] = qHTS assay to identify small molecule antagonists of the peroxisome proliferator-activated receptor gamma (PPARg) signaling pathway - cell viability counter screen (AID 743194); settings: Potency: co-treated with 50 nM rosiglitazone; note: nearly all actives have a fitted effect of over 55% in size
In short: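 Cytotoxicity counter screen in PPARg-bla HEK293H cells, same wells as reporter assay. Compounds plus 50 nM rosiglitazone (final) for 17 h at 37 C, then viability read by CellTiter-Glo luminescence.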

[7] = qHTS assay for small molecule agonists of the antioxidant response element (ARE) signaling pathway - cell viability counter screen (AID 743203; calls by dose curve; note: nearly all actives have a fitted effect of over 55% in size; note: potency is the fitted concentration of half-maximal effect)
In short: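 Luminescence read-out (CellTiter-Glo, 30 min at room temperature) measured cell viability in the same wells as the ARE beta-lactamase reporter. HepG2 ARE-bla cells were treated with compounds for 16 hrs at 37C/5% CO2.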

[8] = qHTS assay for small molecule activators of the heat shock response signaling pathway - cell viability counter screen (AID 743209); note: nearly all actives have a fitted effect of over 50% in size; note: potency is the fitted concentration of half-maximal effect
In short: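 HSE-bla HeLa; 1500 cells/well; overnight 37 C, 5% CO2; compound 5 h 37 C; LiveBLAzer B/G substrate 2.5 h RT; CellTiter-Glo 30 min RT; luminescence.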

[9] = qHTS assay for small molecule activators of the heat shock response signaling pathway (AID 743210; active = well fitted activation curve with a large enough effect in the signal ratio in the repeat runs, with a control signal flat, not every such curve was filed as active; the % refers to the signal ratio;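 note: HeLa cells with beta-lactamase reporter driven by heat shock elements; series mostly up to about 63 µM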)
In short: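 Beta-lactamase reporter read-out: FRET substrate fluorescence after 2.5 h at RT, following 5 h compound treatment at 37 C of HeLa cells carrying HSE-driven bla reporter; quantitative HTS format.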

[10] = qHTS assay to identify small molecule agonists of the peroxisome proliferator-activated receptor delta (PPARd) signaling pathway - cell viability counter screen (AID 743211); note: nearly all actives have a fitted effect of over 55% in size
In short: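 qHTS cell viability: PPARd-bla HEK293H; 17 h cpd, 37C; CellTiter-Glo, luminescence at 30 min RT.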

[11] = target: Peroxisome proliferator-activated receptor delta (Homo sapiens) (UniProt Q03181); test: qHTS assay to identify small molecule agonists of the peroxisome proliferator-activated receptor delta (PPARd) signaling pathway (AID 743212; calls by dose curve)
Peroxisome proliferator-activated receptor delta (Homo sapiens), sequence (Q03181 whole entry, looked up): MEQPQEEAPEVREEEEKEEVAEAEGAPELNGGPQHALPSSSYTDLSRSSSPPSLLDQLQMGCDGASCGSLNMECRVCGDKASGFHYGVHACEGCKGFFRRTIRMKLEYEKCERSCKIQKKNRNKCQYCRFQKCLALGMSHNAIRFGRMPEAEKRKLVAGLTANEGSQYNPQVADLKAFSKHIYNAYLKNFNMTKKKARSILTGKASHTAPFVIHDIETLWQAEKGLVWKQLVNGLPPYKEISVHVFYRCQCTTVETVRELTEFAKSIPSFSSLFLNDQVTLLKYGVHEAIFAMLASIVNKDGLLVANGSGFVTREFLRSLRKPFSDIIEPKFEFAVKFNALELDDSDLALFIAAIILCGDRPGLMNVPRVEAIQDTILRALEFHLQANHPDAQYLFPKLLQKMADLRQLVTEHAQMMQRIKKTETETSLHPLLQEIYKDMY
In short: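 Read-out: beta-lactamase FRET fluorescence after 2 h room-temperature incubation with LiveBLAzer B/G substrate. Cells were HEK293H carrying a UAS-bla reporter for PPARd, treated at 37 C with DMSO-dissolved compounds.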

[12] = qHTS assay to identify small molecule antagonists of the peroxisome proliferator-activated receptor delta (PPARd) signaling pathway - cell viability counter screen (AID 743213); note: nearly all actives have a fitted effect of over 50% in size
In short: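 In this counter screen, HEK293H cells carrying a UAS-beta-lactamase reporter are co-treated with test compounds and 300 nM L165041 (final) for 17 h at 37 C; cell viability is quantified by CellTiter-Glo luminescence.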

[13] = target: Peroxisome proliferator-activated receptor delta (Homo sapiens) (UniProt Q03181); test: qHTS assay to identify small molecule antagonists of the peroxisome proliferator-activated receptor delta (PPARd) signaling pathway (AID 743215; active = well fitted inhibition curve with a large enough effect in the signal ratio in the repeat runs, not every such curve was filed as active; the % refers to the signal ratio;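 note: cells stimulated with agonist L165041 at 300 nM final during compound exposure; series mostly up to about 62 µM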)
In short: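 HEK293H GeneBLAzer PPARd UAS-bla reporter cells; cpd + L165041 300 nM final, 17 h 37 C; LiveBLAzer B/G FRET substrate 2 h RT; fluorescence intensity read-out. Antagonist mode.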

[14] = qHTS assay to identify small molecule agonists of the farnesoid-X-receptor (FXR) signaling pathway - cell viability counter screen (AID 743218); note: nearly all actives have a fitted effect of over 45% in size
In short: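 Luminescence from CellTiter-Glo, read after 30 min at RT, reports viability of GeneBLAzer FXR-UAS-bla HEK 293T cells treated 16 h with compounds in the wells used for the beta-lactamase reporter.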

[15] = qHTS assay to identify small molecule antagonists of the farnesoid-X-receptor (FXR) signaling pathway - cell viability counter screen (AID 743221; active = well fitted cell-killing curve with a large enough effect in the repeat runs, not every such curve was filed as active; note: nearly all actives have a fitted effect of over 50% in size)
In short: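 After a 5 h settling period, FXR-bla HEK 293T cells receive compound and chenodeoxycholic acid (50 uM final) and incubate 16 h at 37 C; CellTiter-Glo luminescence, read after 30 min at room temperature, reports cell viability.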

[16] = target: Vitamin D3 receptor (Homo sapiens) (UniProt P11473); test: qHTS assay to identify small molecule agonists of the vitamin D receptor (VDR) signaling pathway (AID 743222; calls by dose curve)
Vitamin D3 receptor (Homo sapiens), sequence (P11473 whole entry, looked up): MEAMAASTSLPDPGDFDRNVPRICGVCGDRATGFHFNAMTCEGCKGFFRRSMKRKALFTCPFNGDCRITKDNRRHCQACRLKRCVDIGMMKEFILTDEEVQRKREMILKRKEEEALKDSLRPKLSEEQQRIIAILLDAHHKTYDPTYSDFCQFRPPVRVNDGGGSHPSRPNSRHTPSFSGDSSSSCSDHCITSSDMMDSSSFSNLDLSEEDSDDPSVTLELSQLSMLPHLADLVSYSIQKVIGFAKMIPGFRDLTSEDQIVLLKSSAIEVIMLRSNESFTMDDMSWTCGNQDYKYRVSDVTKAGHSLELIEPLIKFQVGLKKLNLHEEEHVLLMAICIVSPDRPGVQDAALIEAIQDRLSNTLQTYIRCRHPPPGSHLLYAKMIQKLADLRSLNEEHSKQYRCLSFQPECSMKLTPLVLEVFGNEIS
In short: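 Beta-lactamase reporter readout (LiveBLAzer B/G FRET, 2 h RT) in VDR-bla cells after 16 h compound treatment at 37C, 5% CO2; cells pre-incubated 4 h before pin transfer of DMSO solutions.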

[17] = target: Vitamin D3 receptor (Homo sapiens) (UniProt P11473); test: qHTS assay to identify small molecule antagonists of the vitamin D receptor (VDR) signaling pathway (AID 743223; active = well fitted inhibition curve with a large enough effect in the signal ratio in the repeat runs, not every such curve was filed as active; the % refers to the signal ratio)
In short: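 Reporter line VDR-bla; stimulus 1alpha,25-(OH)2 vitamin D3, 3 nM final; compound co-addition, 16 h 37C/5% CO2; LiveBLAzer B/G substrate 2 h RT; fluorescence intensity.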

[18] = target: Bile acid receptor (Homo sapiens) (UniProt Q96RI1); test: qHTS assay to identify small molecule antagonists of the farnesoid-X-receptor (FXR) signaling pathway (AID 743217; active = well fitted inhibition curve with a large enough effect in the signal ratio in the repeat runs, not every such curve was filed as active; the % refers to the signal ratio)
Bile acid receptor (Homo sapiens), sequence (Q96RI1 whole entry, looked up): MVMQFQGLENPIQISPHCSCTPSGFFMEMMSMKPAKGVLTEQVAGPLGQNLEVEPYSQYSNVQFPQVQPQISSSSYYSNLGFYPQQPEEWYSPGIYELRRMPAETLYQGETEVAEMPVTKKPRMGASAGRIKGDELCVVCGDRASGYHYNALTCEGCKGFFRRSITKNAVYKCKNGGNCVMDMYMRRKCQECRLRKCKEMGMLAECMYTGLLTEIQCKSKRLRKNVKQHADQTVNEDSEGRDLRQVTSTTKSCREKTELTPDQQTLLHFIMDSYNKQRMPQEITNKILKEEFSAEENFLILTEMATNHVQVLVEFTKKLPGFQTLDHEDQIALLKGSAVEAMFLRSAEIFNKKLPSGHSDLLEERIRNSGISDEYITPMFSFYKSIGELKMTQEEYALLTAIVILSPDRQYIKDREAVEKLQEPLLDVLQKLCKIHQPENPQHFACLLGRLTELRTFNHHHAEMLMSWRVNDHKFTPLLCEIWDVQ
In short: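 Read-out: beta-lactamase FRET fluorescence (LiveBLAzer B/G substrate, 2 h, room temperature) in GeneBLAzer FXR-UAS-bla HEK 293T cells. Compounds were co-dosed with 50 uM chenodeoxycholic acid (final) and incubated 16 h at 37 °C.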

[19] = target: Bile acid receptor (Homo sapiens) (UniProt Q96RI1); test: qHTS assay to identify small molecule agonists of the farnesoid-X-receptor (FXR) signaling pathway (AID 743220; active = well fitted activation curve with a large enough effect in the signal ratio in the repeat runs, not every such curve was filed as active; the % refers to the signal ratio)
In short: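 FXR-UAS-bla HEK 293T cells carrying a UAS-driven beta-lactamase reporter were plated for 5 h at 37C/5% CO2, then exposed to DMSO-dissolved Tox21 10K compounds for 16 h at 37C. A LiveBLAzer B/G FRET substrate was loaded for 2 h at room temperature before fluorescence reading.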

[20] = qHTS assay for small molecule agonists of the antioxidant response element (ARE) signaling pathway (AID 743202; active = well fitted activation curve with a large enough effect in the signal ratio in the repeat runs, not every such curve was filed as active; the % refers to the signal ratio)
In short: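 HepG2 ARE-bla reporter line, 2,000 cells/well; 5 h preincubation 37 C/5% CO2; compound (DMSO) 16 h 37 C; B/G FRET substrate 2 h RT; fluorescence intensity.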

Compound | Potency [1] | Potency [2] | Potency [3] | Potency [4] | Potency [5] | Potency [6] | Potency [7] | Potency [8] | outcome [9] | Potency [10] | outcome [11] | Potency [12] | Potency [13] | Potency [14] | Potency [15] | outcome [16] | outcome [17] | Potency [18] | outcome [19] | Potency [20]
C=CCCl | inactive | inactive | inactive | inactive | inactive | inactive | inactive | inactive | inactive | inactive | inactive | inactive | inactive | inactive | inactive | inactive |  |  |  | 
N#CCC#N | inactive | inactive | inactive | inactive | inactive | inactive | inactive |  |  | inactive |  | inactive | inactive | inactive | inactive | inactive |  |  |  | 
CC(O)(CS(=O)(=O)c1ccc(F)cc1)C(=O)Nc1ccc(C#N)c(C(F)(F)F)c1 (configuration not stated) | inactive | inactive | inactive | inactive | inactive | inactive |  | inactive | inactive | inactive | inactive |  | inactive | inactive | inactive | inactive | inactive |  |  | 
CCCCCCCCCC(=O)O[C@H]1CC[C@H]2[C@@H]3CCC4=CC(=O)CC[C@@H]4[C@H]3CC[C@]12C | inactive | inactive | inactive | inactive | inactive | inactive | inactive |  | inactive | inactive | inactive | inactive | inactive | inactive | inactive |  | inactive | inactive | inactive | 
ClCC(Br)CBr (configuration not stated) | inactive | inactive | inactive | inactive | inactive | inactive | inactive | inactive | inactive | inactive |  | inactive |  | inactive | inactive | inactive | inactive |  |  | inactive
CCCN(CCCl)c1c([N+](=O)[O-])cc(C(F)(F)F)cc1[N+](=O)[O-] | inactive | inactive | inactive | inactive | inactive | inactive | inactive | inactive | inactive | inactive | inactive | inactive |  | inactive |  | inactive | inactive | inactive | inactive | 
COC(N)=O | inactive | inactive | inactive | inactive | inactive |  | inactive | inactive | inactive | inactive | inactive | inactive | inactive |  | inactive | inactive |  | inactive |  | 
CC(C)(OO)c1ccccc1 | inactive | inactive | inactive | inactive | inactive | inactive | 61.1 µM (active) | 49 µM (active) |  | inactive | inactive | inactive | inactive | inactive |  | inactive |  | inactive | inactive | 
CCOS(C)(=O)=O | inactive | inactive | inactive | inactive | inactive | inactive | inactive | inactive | inactive | inactive | inactive |  | inactive |  | inactive | inactive | inactive | inactive | inactive | inactive
COc1cc(CC(C)N)cc2c1OCO2 (configuration not stated) | inactive | inactive | inactive | inactive | inactive | inactive | inactive | inactive | inactive | inactive | inactive | inactive | inactive | inactive |  |  |  | inactive |  | 
ClCCCCBr | inactive | inactive | inactive | inactive | inactive | inactive | inactive | inactive | inactive | inactive | inactive | inactive | inactive | inactive |  | inactive | inactive | inactive | inactive | 
O=C(O)c1ccccc1C(=O)Nc1cccc2ccccc12 | inactive | 13.7 µM (active) | inactive | inactive | inactive | inactive | inactive | inactive | inactive | inactive | inactive | inactive | inactive | inactive | inactive | inactive | inactive | inactive | inactive | 
Nc1nc(N)nc(N)n1 | inactive | inactive | inactive | inactive | inactive | inactive | inactive | inactive | inactive | inactive | inactive | inactive | inactive | inactive | inactive | inactive | inactive | inactive | inactive | 
c1ccc(C2CC2)c(OCC2=NCCN2)c1 | inactive | inactive | inactive | inactive | inactive |  | inactive | inactive | inactive | inactive | inactive | inactive | inactive | inactive |  | inactive |  |  |  | inactive
CCCCCCCCOC(=O)c1ccc(C(=O)OCCCCCCCC)c(C(=O)OCCCCCCCC)c1 | inactive | inactive | inactive | inactive | inactive | inactive | inactive | inactive |  | inactive | inactive | inactive | inactive | inactive |  |  |  | inactive | inactive | 
CCCCN=C=O | inactive | inactive | inactive | inactive | inactive |  | inactive | inactive | inactive | inactive | inactive | inactive | inactive | inactive | inactive | inactive | inactive | inactive |  | 
CCOP(=O)(OCC)Oc1ccc([N+](=O)[O-])cc1 | inactive | inactive | inactive | inactive | 22.1 µM (active) |  | inactive | inactive | inactive | inactive | inactive |  | inactive | inactive | inactive | inactive | inactive |  | inactive | 
